Test results: PubChem BioAssay (Tox21)
Records with an inconclusive call do not appear. A call without a number means that no potency is given here. Activity calls are given as the source filed them. The call rests on the fitted dose curve.

assay: qHTS assay for small molecule agonists of the antioxidant response element (ARE) signaling pathway - cell viability counter screen (AID 743203); conditions: ARE-bla HepG2 viability, CellTiter-Glo luminescence, 16 h; series mostly up to 73.3 µM; viability change, negative = cytotoxic: at the top concentration; further: nearly all actives have a fitted effect of over 55% in size
Summary of the method: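 Measured in the same wells as the beta-lactamase ARE reporter, this read-out is CellTiter-Glo luminescence from HepG2 ARE-bla cells given compounds for 16 hrs.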
Potency means the concentration at half of the fitted maximal effect.

SMILES | Potency | viability change, negative = cytotoxic
CC1=C(/C=C/C(C)=C/C=C/C(C)=C/CO)C(C)(C)CCC1 | inactive | 
O=C1N=C(O)CN1/N=C/c1ccc(-c2ccc([N+](=O)[O-])cc2)o1 | inactive | 
CCOC(=O)/C=C\C(=O)OCC | inactive | 
CC1CC(OC(=O)c2ccccc2O)CC(C)(C)C1 (stereo unspecified) | inactive | 
S=c1nc[nH]c2nc[nH]c12 | 842 nM (active) | 
CC(C)(C)C1CCC(O)CC1 (stereo unspecified) | inactive | 
CC(=O)[C@@]1(O)CC[C@H]2[C@@H]3CCC4=CC(=O)CC[C@]4(C)[C@H]3CC[C@@]21C | inactive | 
CCCCCCCCCC(=O)O |  | 3.16% [at 94.8 µM] (inactive)
NCc1cccc(CN)c1 | inactive | 
CC(C)n1c(/C=C/[C@@H](O)C[C@@H](O)CC(=O)O)c(-c2ccc(F)cc2)c2ccccc21 | inactive | 
CCCCC(CC)COC(=O)CCCCCCCC(=O)OCC(CC)CCCC (stereo unspecified) | inactive | 
OCC1CCCO1 (stereo unspecified) | inactive | 
CCOC(=O)C1OC1c1ccccc1 (stereo unspecified) | inactive | 
C=C(C)C(=O)OCCC[Si](OC)(OC)OC | inactive | 
C/C=C(C)/C=C/C=C(C)C | inactive | 
CCCCC(CC)C(=O)OCCOCCOCCOC(=O)C(CC)CCCC (stereo unspecified) | inactive | 
CCCCCCCCCCC=CC1CC(=O)OC1=O (stereo unspecified) | inactive | 
C[C@@H]1O[C@@H](OC[C@H]2O[C@@H](Oc3c(-c4ccc(O)c(O)c4)oc4cc(O)cc(O)c4c3=O)[C@H](O)[C@@H](O)[C@@H]2O)[C@H](O)[C@H](O)[C@H]1O | inactive | 
O=C(c1cc(O)c(O)c(O)c1)c1ccc(O)c(O)c1O | inactive | 
Oc1ccc(OCc2ccccc2)cc1 | inactive | 
Cc1cc(Cc2ccc(N)c(C)c2)ccc1N | inactive | 
